We go through 1 compound from the supplement of paper PMC6411743.

For the experiment, the target named is T1, NUFIP2 (UniProt Q7Z417).
T1 sequence (whole entry): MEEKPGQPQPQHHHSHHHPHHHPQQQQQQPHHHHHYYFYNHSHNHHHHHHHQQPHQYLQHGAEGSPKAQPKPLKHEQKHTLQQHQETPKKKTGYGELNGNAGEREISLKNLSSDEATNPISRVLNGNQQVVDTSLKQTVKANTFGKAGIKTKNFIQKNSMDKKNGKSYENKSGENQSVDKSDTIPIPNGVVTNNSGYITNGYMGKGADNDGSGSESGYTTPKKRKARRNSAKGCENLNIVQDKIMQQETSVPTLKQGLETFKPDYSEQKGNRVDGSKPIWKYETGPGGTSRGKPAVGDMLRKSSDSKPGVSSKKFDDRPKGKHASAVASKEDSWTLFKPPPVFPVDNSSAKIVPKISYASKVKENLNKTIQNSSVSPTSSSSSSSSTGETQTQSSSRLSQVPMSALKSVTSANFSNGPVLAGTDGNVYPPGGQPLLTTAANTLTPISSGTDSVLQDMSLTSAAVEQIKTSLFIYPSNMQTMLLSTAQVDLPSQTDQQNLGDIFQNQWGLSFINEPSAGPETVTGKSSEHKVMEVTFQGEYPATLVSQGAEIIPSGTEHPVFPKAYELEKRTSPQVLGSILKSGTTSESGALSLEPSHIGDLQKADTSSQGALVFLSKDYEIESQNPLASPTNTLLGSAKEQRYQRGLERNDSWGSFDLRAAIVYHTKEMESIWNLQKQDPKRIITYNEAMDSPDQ
The experiment is described as follows: NP40-soluble protein abundance relative to vehicle (solubility fold change) (ratio); higher = more soluble protein in presence of GTP. Here is the method: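 Solubility proteome profiling in Jurkat crude lysate. Lysate was treated with Mg-GTP (0.1-10 mM) for 10 min at room temperature and 3 min at 37 °C, then solubilised with 0.8% NP40 and benzonase, followed by ultracentrifugation. Proteins were quantified by TMT10 LC-MS/MS; the value is the NP40-soluble abundance relative to the NP40-processed vehicle, from 3 independent experiments.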

± gives the standard deviation of the averaged measurements. The full data set covers some 5,400 targets. This sample favours those with the largest changes.

For `Nc1nc2c(ncn2[C@@H]2O[C@H](COP(=O)(O)OP(=O)(O)OP(=O)(O)O)[C@@H](O)[C@H]2O)c(=O)[nH]1` [guanosine triphosphate], the NP40-soluble protein abundance was 0.964 ± 0.079 (concentration: 0.1mM); 0.977 ± 0.14 (concentration: 0.5mM); 1.06 ± 0.12 (concentration: 1mM); 1.07 ± 0.15 (concentration: 2mM); 1.17 ± 0.15 (concentration: 4mM); 1.21 ± 0.15 (concentration: 6mM). Moreover, the NP40-soluble protein abundance reads like this: (concentration: 8mM) 1.28 ± 0.089; (concentration: 10mM) 1.34 ± 0.13.
